Rows were chosen to be rich in hits. Some 15% of all compounds tested hit in one or more screens of this group.
ELG1 repair inh = blocks ELG1-dependent DNA repair in HEK293T cells | 330,000 compounds, 2.3% hits | Potency, µM (series often up to 46.1 µM), actives largely listed as inhibitors | AID 504467 | HEK293T ELG1-luciferase reporter, luminescence, 16 h; DNA damage induced by 5-fluorouridine; note: nearly all actives have a fitted effect of over 55% in size
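DMSO vehicle served as the neutral condition. Each well held 2,000 cells given 5-fluorouridine plus compound; after 16 hr at 37 °C/5% CO2, ONE-Glo was added and luciferase measured 30 min later.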
DT40 TDP1 CPT = DT40-hTDP1 cell growth loss with CPT. AID 686979. 420,000 compounds, 12% hits. chicken DT40 Tdp1-/-;hTDP1 cells + 20 nM CPT, ATP luminescence, 48 h. Potency, µM (series often up to 46.2 µM), most hits filed as inhibitors; note: nearly all actives have a fitted effect of over 55% in size
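Chicken DT40 Tdp1-/- cells complemented with human TDP1, 400 cells/well, exposed to compounds plus 20 nM camptothecin for at least 48 h at 37 C; viability read as ATP content by CellTiter-Glo luminescence.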
RORg inh = ROR gamma (mouse) transcription inhibition | Potency, µM (series often up to 53.6 µM), actives largely listed as inhibitors | P51450 | 310,000 compounds, 5.4% hits | Drosophila S2 Gal4-RORgamma UAS-luciferase reporter, 20 h; note: nearly all actives have a fitted effect of over 60% in size
Target sequence (P51450 whole entry, looked up, the tested form may be a part): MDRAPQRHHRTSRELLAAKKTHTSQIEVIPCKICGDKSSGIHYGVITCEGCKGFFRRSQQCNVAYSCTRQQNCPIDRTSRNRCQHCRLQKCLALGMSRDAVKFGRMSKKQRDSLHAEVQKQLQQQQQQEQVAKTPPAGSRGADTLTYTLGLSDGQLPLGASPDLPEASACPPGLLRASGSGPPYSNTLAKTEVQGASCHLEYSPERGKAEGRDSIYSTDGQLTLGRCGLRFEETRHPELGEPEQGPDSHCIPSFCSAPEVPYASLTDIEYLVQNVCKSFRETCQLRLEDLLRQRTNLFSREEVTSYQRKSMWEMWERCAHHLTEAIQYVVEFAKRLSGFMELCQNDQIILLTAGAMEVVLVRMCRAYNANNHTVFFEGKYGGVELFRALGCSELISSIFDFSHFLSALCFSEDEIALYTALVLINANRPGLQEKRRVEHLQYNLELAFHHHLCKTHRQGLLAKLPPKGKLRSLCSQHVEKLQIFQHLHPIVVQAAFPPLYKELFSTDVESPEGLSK
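In this cell-based reporter format, copper sulfate (700 uM final) drives Gal4–ROR gamma fusion expression from a metallothionein promoter in Drosophila Schneider cells; compounds preincubated 1 hr, reporter read after 20 hr at ambient temperature.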
TDP1 cell noCPT = qHTS for Inhibitors of human tyrosyl-DNA phosphodiesterase 1 (TDP1): qHTS in cells in absence of CPT | DT40 Tdp1-/- hTDP1 cells, no CPT, ATP luminescence, 48 h | Potency, µM (series often up to 46.2 µM), actives largely listed as inhibitors | 420,000 compounds, 15% hits | AID 686978, 2013; note: nearly all actives have a fitted effect of over 55% in size
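Chicken DT40 Tdp1-/- cells complemented with human TDP1, screened without camptothecin (DMSO vehicle only), 400 cells/well. Compounds pin-transferred, cells incubated at 37 °C for at least 48 hr. Growth read as ATP-dependent luminescence (CellTiter-Glo, 30 min at RT).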
ALOX12 inh = blocks human arachidonate 12S-lipoxygenase; P18054; purified 12hLO, xylenol orange hydroperoxide absorbance; Potency, µM (series often up to 108 µM), actives largely listed as inhibitors; 580,000 compounds, 1.1% hits; AID 1671190
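Purified human 12hLO (150 nM final) in 25 mM Hepes, 0.01% Triton X-100, pH 7.0 was preincubated 15 min at room temperature with compound. Then 40 uM arachidonic acid was added, 30 min. Hydroperoxide was read by Fe-XO absorbance ratio 573/405 nm.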
VP16 counter = inhibits Gal4-VP16 luciferase reporter, ROR gamma counter-screen; Drosophila S2 Gal4-VP16 UAS-luciferase, luminescence, 20 h; Potency, µM (titrated, usually from 53.6 µM), usual class: inhibitors; 310,000 compounds, 3.5% hits; AID 2546;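 note: Gal4-VP16 expression switched on by copper sulfate through the metallothionein promoter; nearly all actives have a fitted effect of over 50% in size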
Of the large screens only hits and unclear results are named; the others gave an inactive call. Calls come from the whole dose curve; as a rule, active = well fitted curve in the direction sought with a large enough effect; inconclusive = small, poorly fitted or top-dose-only effect, or another doubt; inactive = no such curve, though single readings can be large; an effect the other way counts as inactive or inconclusive.

CC1(C)CC(NC(=S)NC2CCCCC2)CC(C)(C)N1	none (no result: ELG1 repair inh, DT40 TDP1 CPT, RORg inh, TDP1 cell noCPT, VP16 counter)
CN1CCc2c(sc3c2C(=O)NC(c2ccccc2)N3)C1 (configuration not stated)	ELG1 repair inh inconclusive, DT40 TDP1 CPT inconclusive, TDP1 cell noCPT 23.1µM
COc1ccc(-c2csc(NC(C)c3nc4cc(Cl)c(Cl)cc4n3CCCO)n2)cc1 (configuration not stated)	DT40 TDP1 CPT inconclusive, TDP1 cell noCPT 15µM, ALOX12 inh inconclusive (no result: ELG1 repair inh, RORg inh, VP16 counter)
CCN(C(=O)COC(=O)Cc1n[nH]c(=O)c2ccccc12)c1ccc(F)cc1	none (no result: ELG1 repair inh, DT40 TDP1 CPT, RORg inh, TDP1 cell noCPT, VP16 counter)
Cc1ccc(Sc2ncnc3onc(C)c23)cc1	DT40 TDP1 CPT inconclusive, RORg inh 10µM, TDP1 cell noCPT 21µM, VP16 counter 22µM
CCc1ccc(NC(=O)C[n+]2cc(-c3ccc(C)cc3)n3c2CCC3)cc1	ELG1 repair inh 11.6µM, DT40 TDP1 CPT 2.31µM, TDP1 cell noCPT 3.66µM, ALOX12 inh inconclusive
O=C1NC(Cc2ccc(O)cc2)c2nc3cc(F)ccc3c(=O)n2-c2cc3ccccc3cc21 (configuration not stated)	DT40 TDP1 CPT inconclusive, TDP1 cell noCPT 7.3µM (no result: ELG1 repair inh, RORg inh, VP16 counter)
COc1ccccc1CN1C(=O)c2cccc3cccc(c23)C1=O	TDP1 cell noCPT inconclusive
Cc1ccc(C(=O)N/N=C2\CCSC2)cc1[N+](=O)[O-]	RORg inh 10µM, VP16 counter inconclusive
Cc1ccc(OCC(=O)Nc2cccc(-c3nnc(-c4ccccc4)o3)c2)c(C)c1	ELG1 repair inh inconclusive, DT40 TDP1 CPT 12µM, RORg inh inconclusive, TDP1 cell noCPT 12µM
O=C(C[n+]1cc(-c2ccc(F)cc2)n2c1CCC2)N1c2ccccc2Sc2ccccc21	ELG1 repair inh inconclusive, DT40 TDP1 CPT 15µM, TDP1 cell noCPT 13µM
Cc1ccc(C(O)c2ncc(-c3ccc4ccccc4c3)[nH]2)cc1F (configuration not stated)	DT40 TDP1 CPT 29.1µM, TDP1 cell noCPT 18.4µM, ALOX12 inh inconclusive (no result: ELG1 repair inh, RORg inh, VP16 counter)
COC(=O)[C@@]12C[C@@H](CC(=O)NCC34CC5CC(CC(C5)C3)C4)C(=O)N(CCc3ccc(OC)c(OC)c3)C1=CCC(C)(C)C2	DT40 TDP1 CPT 16.4µM, TDP1 cell noCPT 14.6µM, ALOX12 inh inconclusive (no result: ELG1 repair inh, RORg inh, VP16 counter)
CCc1cccc(NC(=O)Cn2c(N3CCOCC3)nc(COC)cc2=O)c1	none (no result: ELG1 repair inh, DT40 TDP1 CPT, RORg inh, TDP1 cell noCPT, VP16 counter)
Cc1cc2nn(-c3ccc(Cl)cc3)nc2cc1N	ELG1 repair inh inconclusive, RORg inh inconclusive, ALOX12 inh 7.1µM, VP16 counter inconclusive
CN(CCOc1ccc(F)cc1)C(=O)c1cc2ccccc2oc1=O	none (no result: ELG1 repair inh, DT40 TDP1 CPT, RORg inh, TDP1 cell noCPT, VP16 counter)
CC(=O)Nc1nc2ccc(CC(=O)N3CCN(c4ccccc4F)CC3)cc2s1	none (no result: ELG1 repair inh, DT40 TDP1 CPT, RORg inh, TDP1 cell noCPT, VP16 counter)
O=C(Nc1ccc(O)cc1)/C(=C\C=C\c1ccccc1)NC(=O)c1ccccc1	ELG1 repair inh inconclusive, DT40 TDP1 CPT inconclusive, TDP1 cell noCPT 16µM
COCc1nn2c3c(cnc2c1-c1ccccc1)C(=O)CC(c1ccccc1)C3 (configuration not stated)	none (no result: ELG1 repair inh, DT40 TDP1 CPT, RORg inh, TDP1 cell noCPT, VP16 counter)
Cn1c(SCC(=O)N2CCCCC2)nc2ccsc2c1=O	none (no result: ELG1 repair inh, DT40 TDP1 CPT, RORg inh, TDP1 cell noCPT, VP16 counter)
O=C(NCc1ccccc1)NC1CCN(C(=O)N2CC3CC(C2)[C@H]2CCCC(=O)N2C3)CC1 (some centres not stated)	none (no result: ELG1 repair inh, DT40 TDP1 CPT, RORg inh, TDP1 cell noCPT, VP16 counter)
CC(=O)Nc1ccc(OC(=O)c2ccccc2O)cc1	DT40 TDP1 CPT 0.581µM, TDP1 cell noCPT inconclusive (no result: ELG1 repair inh, ALOX12 inh)
Cc1ccc2c(C)c(C(=O)N3C[C@@H](NS(C)(=O)=O)[C@H](C(C)C)C3)oc2c1	none (no result: ELG1 repair inh, DT40 TDP1 CPT, RORg inh, TDP1 cell noCPT, VP16 counter)
S=C(NNC(=S)NC1CCCCC1)NC1CCCCC1	none (no result: ELG1 repair inh, DT40 TDP1 CPT, RORg inh, TDP1 cell noCPT, VP16 counter)
Cc1c(C(=O)c2ccc[nH]2)oc2ccc(Br)cc12	none (no result: ELG1 repair inh, DT40 TDP1 CPT, RORg inh, TDP1 cell noCPT, VP16 counter)
CCOc1ccccc1NC(=O)c1c(NC(=O)COc2ccc(Cl)cc2)sc2c1CCCCC2	none (no result: ELG1 repair inh, RORg inh, VP16 counter)
CCOC(=O)c1c(S(=O)(=O)NCC(=O)N2CCN(c3ccccc3OC)CC2)c(C)n(C)c1C	DT40 TDP1 CPT inconclusive, TDP1 cell noCPT inconclusive
Cc1ccc(C(=O)CSc2nnc(C)s2)cc1	ELG1 repair inh inconclusive
CN(C)CCNC(=O)/C(=C/c1ccc(-c2cccc([N+](=O)[O-])c2)o1)NC(=O)c1ccccc1	DT40 TDP1 CPT inconclusive, TDP1 cell noCPT inconclusive
O=C(N/N=C1/CCSC1)c1cccc([N+](=O)[O-])c1	RORg inh inconclusive, VP16 counter 20µM
CSc1ccc(/C=C2\SC(=Nc3ccccc3)N(c3ccccc3)C2=O)cc1	none (no result: ELG1 repair inh, DT40 TDP1 CPT, RORg inh, TDP1 cell noCPT, VP16 counter)
Cc1noc2ncnc(Sc3c(Cl)cccc3Cl)c12	ELG1 repair inh inconclusive, DT40 TDP1 CPT 18µM, TDP1 cell noCPT 16µM, VP16 counter 16µM
O=[N+]([O-])c1cc(-c2csc(NCCc3nc4cc(Cl)c(N5CCCCC5)cc4n3CCCO)n2)ccc1Cl	DT40 TDP1 CPT inconclusive, TDP1 cell noCPT 16µM (no result: ELG1 repair inh, RORg inh, VP16 counter)
COc1ccc(/C=C2/C=Cc3ccccc32)cc1	TDP1 cell noCPT inconclusive (no result: ELG1 repair inh, RORg inh, ALOX12 inh, VP16 counter)
